GDH-TPI counter-1: counter-screen for M. tuberculosis FBA inhibitors: GDH-TPI coupled enzymes. GDH-TPI coupled enzyme counterscreen, NADH absorbance. inhibition, % at 4.8 µM. 1.2% of 360,000 active. AID 588335; in the data active means inhibition above about 30%;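 further: 0% = DMSO wells and 100% = wells lacking the enzyme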
Mtb betalactam: beta-lactam sensitization of Mtb H37Rv | M. tuberculosis H37Rv growth with meropenem, percent inhibition | inhibition, % at 25 µM | 0.27% of 330,000 active; call rule not given here;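 further: growth measured after seven days incubation then overnight dye step; 0% = bacteria only wells and 100% = bacteria with antibiotic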
UGM FP inh: Mtb UDP-galactopyranose mutase inhibition; inhibition, % at 10 µM; purified UGM, fluorescence polarization probe displacement; 0.06% of 320,000 active; P9WIQ1; AID 504406; in the data active means inhibition above about 10%, passing the limit was not always enough
FBA Mtb inh: Mtb fructose-bisphosphate aldolase inhibition; P9WQA3; purified M. tuberculosis FBA, fluorescence read-out; inhibition, % at 1 µM; 2.3% of 360,000 active; AID 588726;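 further: 0% = vehicle and 100% = reference inhibitor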
Rv3671c inh: Rv3671c (M. tuberculosis) protease inhibition; P9WHR9; inhibition, % at 5.96 µM; 0.048% of 320,000 active; AID 2606; in the data active means inhibition above about 38%;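 further: extracellular domain of Rv3671c used as enzyme; 0% = enzyme with DMSO and 100% = no enzyme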
Target sequence (P9WHR9 whole entry, looked up, the tested form may be a part): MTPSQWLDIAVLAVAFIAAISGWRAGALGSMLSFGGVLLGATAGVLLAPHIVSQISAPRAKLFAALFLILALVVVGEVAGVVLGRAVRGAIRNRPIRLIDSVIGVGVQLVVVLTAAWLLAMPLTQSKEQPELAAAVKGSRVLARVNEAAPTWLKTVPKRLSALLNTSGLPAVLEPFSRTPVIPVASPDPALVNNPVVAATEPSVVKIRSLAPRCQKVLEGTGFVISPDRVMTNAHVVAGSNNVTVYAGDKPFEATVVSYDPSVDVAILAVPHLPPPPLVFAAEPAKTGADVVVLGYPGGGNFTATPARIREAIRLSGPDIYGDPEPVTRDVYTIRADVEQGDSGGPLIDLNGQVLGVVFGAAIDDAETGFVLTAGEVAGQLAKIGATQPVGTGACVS
Mtb FBA confirm: confirmation of M. tuberculosis fructose-bisphosphate aldolase inhibitors. inhibition, % at 1 µM. 78% of 5,600 active. shares compounds with FBA Mtb inh. purified M. tuberculosis FBA, fluorescence read-out;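 further: 0% = vehicle wells and 100% = reference inhibitor wells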
GDH-TPI counter-2: counter-screen for M. tuberculosis FBA inhibitors: GDH-TPI coupled enzyme inhibition | shares compounds with FBA Mtb inh | 81% of 5,600 active | GDH-TPI coupled enzyme counterscreen, fluorescence | inhibition, % at 1 µM; in the data active means inhibition above about 10%
An asterisk follows results filed as active; x = no result shown; + = active, no number. Sampled rows, rich in hits. Any-hit rate of the full collection: about 3.5%. Unless noted, no stated cut-off is given here; in the data, active means inhibition above about 27%; inactive means the rest.

SMILES | GDH-TPI counter-1 | Mtb betalactam | UGM FP inh | FBA Mtb inh | Rv3671c inh | Mtb FBA confirm | GDH-TPI counter-2
COc1ccc(/C=N/n2cnc3c([nH]c4ccc(C)cc43)c2=O)cc1CN1CCCC1 | 7 | -5 | 2 | 1 | 1 | x | x
COc1cccc(-c2c(C(=O)O)cc(O)c3ccc(OC)cc23)c1 | 18 | x | x | 34* | x | 6 | 1
COc1ccc(-c2c3c(=O)n(C)c(=O)n(C)c3cn2-c2ccc(O)cc2)cc1 | 5 | -1 | 0 | 45* | -2 | + | 189*
Nc1nc(-c2ccc(-c3ccccc3)cc2)cs1 | 3 | 55 | 0 | 33* | -5 | + | +
COc1ccc(-c2ccc(C(=O)NCC(C)C)c3occc23)c(C)c1 | 10 | x | x | 58* | x | 166* | 132*
O=C(Nc1cc(C(F)(F)F)ccc1-n1cnc2ccccc21)c1ccccc1 | 4 | -7 | 1 | -2 | 6 | x | x
Cc1cc(=O)oc2cc(OCC(=O)N3CCCC3)c(Cl)cc12 | 0 | -8 | -1 | 31* | 1 | 13 | 24*
CCCCc1c(C)c2ccc(OCC(C)=O)cc2oc1=O | 3 | 62 | -1 | 72* | 0 | 3 | 6
CC1=CC=CN2CC(O)CN=C12 (stereo not given) | 8 | -5 | -2 | 30* | -3 | + | +
Nc1ccccc1NC(=O)c1ccccc1N | 7 | -3 | -1 | 61* | 1 | 101* | 87*
COc1ccccc1C(=O)NCCNc1nc2cc(C)cc(C)c2cc1C#N | 10 | 7 | 3 | 5 | -3 | x | x
CCCCOc1ncnc2c1[nH]c1ccc(F)cc12 | -2 | 11 | 1 | 32* | -9 | 189* | 160*
COc1ccccc1C1=NN(C2=NN=C(N)Cc3ncnn32)C(O)(C(F)(F)F)C1 (stereo not given) | 4 | -6 | 0 | 35* | 3 | 9 | 1
O=C(COC(=O)c1cc[n+]([O-])cc1)Nc1cccc(Br)c1 | 11 | x | x | 3 | x | x | x
COc1ccc(/C=C/C(=O)NC(=S)NNC(=O)c2cccs2)cc1OC | 21 | -3 | -2 | 2 | 13 | x | x
O=C(Nc1ccc([N+](=O)[O-])cn1)c1ccc(Br)o1 | 27 | 4 | 0 | 95* | -2 | 0 | -4
O=C(COC(=O)c1cc(Cl)ccc1Cl)NC1CCCC1 | 3 | 94 | -1 | 4 | 1 | x | x
C#CCN1C=CC(=O)[C@@H](OC(=O)Nc2ccc(Br)cc2)[C@H]1c1ccccc1Br | 19 | x | x | 1 | x | x | x
Nc1nc(NCC2CCCO2)nc(NCC2CCCO2)c1[N+](=O)[O-] (stereo not given) | -5 | -5 | 2 | -1 | -3 | x | x
O=C(Nc1cccc(Cl)c1)Nc1ccccc1C(=O)O | 20 | -9 | 0 | 79* | -3 | + | 195*
O=C(CCCOc1ccc(Cl)cc1Cl)Nc1ccc(O)cc1C(=O)O | 26 | -2 | 0 | 30* | -8 | + | +
CCOC(=O)c1cc2nc(-c3ccccc3)cc(C)n2n1 | 7 | -2 | 1 | 8 | -3 | x | x
CCOc1ccc(-c2cc(C(=O)N3CCN(C)CC3)c3ccccc3n2)cc1 | 19 | -3 | -1 | 92* | 0 | -8 | -6
O=c1ccc2cc3c4c(c2o1)CCCN4CCC3 | 0 | 2 | 1 | 54* | 1 | 62* | 60*
OCC(O)C1OC(Nc2ccc(Cl)cc2)C(O)C1O (stereo not given) | 5 | 0 | -1 | 0 | 4 | x | x
SMILES | GDH-TPI counter-1 | Mtb betalactam | UGM FP inh | FBA Mtb inh | Rv3671c inh | Mtb FBA confirm | GDH-TPI counter-2
CC(c1ccccc1)n1c(N2CCNCC2)nc2c1c(=O)[nH]c(=O)n2C (stereo not given) | 7 | 4 | 1 | 0 | x | x | x
CCCCn1c(=N)c(S(=O)(=O)c2ccc(Br)cc2)cc2c(=O)n3cccc(C)c3nc21 | 10 | -2 | -1 | 1 | -3 | x | x
O=c1cc(-c2cccnc2)oc2c1ccc1ccccc12 | 0 | 94 | 2 | 45* | -2 | + | 186*
Cc1c(C2(O)CCCCC2)[nH]c2ccc(C(F)(F)F)cc12 | 6 | 96 | 5 | 4 | -1 | x | x
O=C(CSc1nnc(-c2ccccn2)n1Cc1ccccc1)N1CCCC1 | -2 | -3 | 2 | 84* | 3 | 101* | 68*
COc1ccc2c(=O)cc(-c3ccncc3)oc2c1OC | 16 | x | x | 0 | x | x | x
Nc1ccc(-c2nc3ncccc3o2)c(Cl)c1 | 47* | -8 | 3 | 91* | -2 | 1 | 3

From PubChem
